# Experimental data from paper PMC11006913.
# Tests used:
# Assay in all cases: PBM; 200 nM protein, PBS
# Conditions in all cases: dsDNA, one strand shown
# SHOX [1] = molecular target: SHOX (Homo sapiens, UniProt O15266 103-189)
# PITX2 = PITX2 (Homo sapiens, UniProt Q99697 72-157)
# SHOX [2] = molecular target: SHOX (Homo sapiens, UniProt O15266 103-189, R173C)
# ALX3 [3] = molecular target: ALX3 (Homo sapiens, UniProt O95076 139-225, N203Q)
# HOXD13 [4] = molecular target: HOXD13 (Homo sapiens, UniProt P35453 263-343, T313R)
# HOXC9 = HOXC9 (Homo sapiens, UniProt P31274 178-260, R222W)
# ALX3 [5] = molecular target: ALX3 (Homo sapiens, UniProt O95076 139-225, N203S)
# ALX3 [6] = molecular target: ALX3 (Homo sapiens, UniProt O95076 139-225)
# ALX3 [7] = molecular target: ALX3 (Homo sapiens, UniProt O95076 139-225, L168Q)
# ALX3 [8] = molecular target: ALX3 (Homo sapiens, UniProt O95076 139-225, L168V)
# HOXD13 [9] = molecular target: HOXD13 (Homo sapiens, UniProt P35453 263-343)
# HOXC10 = HOXC10 (Homo sapiens, UniProt Q9NYD6 254-340, K271E)
# HOXD13 [10] = molecular target: HOXD13 (Homo sapiens, UniProt P35453 263-343, T313A)
# Chain of HOXD13 (Homo sapiens, UniProt P35453 263-343, T313A) (P35453 263-343 T313A): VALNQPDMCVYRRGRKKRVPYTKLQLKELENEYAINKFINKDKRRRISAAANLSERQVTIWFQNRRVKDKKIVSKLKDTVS
# Chain of SHOX (Homo sapiens, UniProt O15266 103-189, R173C) (O15266 103-189 R173C): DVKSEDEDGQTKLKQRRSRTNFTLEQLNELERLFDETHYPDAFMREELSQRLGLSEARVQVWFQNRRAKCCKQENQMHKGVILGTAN
# Chain of SHOX (Homo sapiens, UniProt O15266 103-189) (O15266 103-189): as the sequence (O15266 103-189 R173C) above, with C71R counted along it
# Chain of HOXD13 (Homo sapiens, UniProt P35453 263-343, T313R) (P35453 263-343 T313R): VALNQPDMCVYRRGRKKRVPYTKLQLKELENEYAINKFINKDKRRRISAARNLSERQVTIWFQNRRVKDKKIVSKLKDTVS
# Chain of ALX3 (Homo sapiens, UniProt O95076 139-225, N203S) (O95076 139-225 N203S): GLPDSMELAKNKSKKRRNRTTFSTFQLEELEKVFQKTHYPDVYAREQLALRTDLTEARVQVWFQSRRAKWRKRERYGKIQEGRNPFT
# Chain of ALX3 (Homo sapiens, UniProt O95076 139-225, N203Q) (O95076 139-225 N203Q): as the sequence (O95076 139-225 N203S) above, with S65Q counted along it
# Chain of HOXC10 (Q9NYD6 254-340 K271E): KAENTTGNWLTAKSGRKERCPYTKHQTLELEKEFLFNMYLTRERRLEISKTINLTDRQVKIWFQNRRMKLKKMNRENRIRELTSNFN
# Chain of ALX3 (Homo sapiens, UniProt O95076 139-225, L168V) (O95076 139-225 L168V): as the sequence (O95076 139-225 N203S) above, with L30V, S65N counted along it
# Chain of ALX3 (Homo sapiens, UniProt O95076 139-225, L168Q) (O95076 139-225 L168Q): as the sequence (O95076 139-225 N203S) above, with L30Q, S65N counted along it
# Chain of ALX3 (Homo sapiens, UniProt O95076 139-225) (O95076 139-225): as the sequence (O95076 139-225 N203S) above, with S65N counted along it
# Chain of HOXD13 (Homo sapiens, UniProt P35453 263-343) (P35453 263-343): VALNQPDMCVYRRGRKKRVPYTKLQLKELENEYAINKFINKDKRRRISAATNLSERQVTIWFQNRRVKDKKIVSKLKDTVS
# Chain of HOXC9 (P31274 178-260 R222W): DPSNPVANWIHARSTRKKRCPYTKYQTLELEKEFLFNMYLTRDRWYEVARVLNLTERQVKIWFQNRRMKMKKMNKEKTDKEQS
sequence,measurement,setting,value
TATTAGGA,binding signal,SHOX [1],"10.1 upbm affinity estimate (log intensity, higher = more binding, comparable within an allelic series)"
same,binding signal,PITX2,"9.87 upbm affinity estimate (log intensity, higher = more binding, comparable within an allelic series)"
AAGGCTCC,binding signal,SHOX [1],"7.08 upbm affinity estimate (log intensity, higher = more binding, comparable within an allelic series)"
same,binding signal,SHOX [2],"7.1 upbm affinity estimate (log intensity, higher = more binding, comparable within an allelic series)"
GGCTGGCA,binding signal,SHOX [1],"7.2 upbm affinity estimate (log intensity, higher = more binding, comparable within an allelic series)"
same,binding signal,SHOX [2],"7.13 upbm affinity estimate (log intensity, higher = more binding, comparable within an allelic series)"
ATATTAAA,binding signal,SHOX [1],"9.92 upbm affinity estimate (log intensity, higher = more binding, comparable within an allelic series)"
same,binding signal,ALX3 [3],"8.59 upbm affinity estimate (log intensity, higher = more binding, comparable within an allelic series)"
same,binding signal,HOXD13 [4],"10.7 upbm affinity estimate (log intensity, higher = more binding, comparable within an allelic series)"
same,binding signal,HOXC9,"11.1 upbm affinity estimate (log intensity, higher = more binding, comparable within an allelic series)"
same,binding signal,ALX3 [5],"8.68 upbm affinity estimate (log intensity, higher = more binding, comparable within an allelic series)"
CCTGGGGC,binding signal,SHOX [1],"7.08 upbm affinity estimate (log intensity, higher = more binding, comparable within an allelic series)"
same,binding signal,ALX3 [3],"7.67 upbm affinity estimate (log intensity, higher = more binding, comparable within an allelic series)"
same,binding signal,SHOX [2],"7.09 upbm affinity estimate (log intensity, higher = more binding, comparable within an allelic series)"
same,binding signal,ALX3 [6],"7.69 upbm affinity estimate (log intensity, higher = more binding, comparable within an allelic series)"
same,binding signal,ALX3 [7],"7.69 upbm affinity estimate (log intensity, higher = more binding, comparable within an allelic series)"
same,binding signal,ALX3 [8],"7.65 upbm affinity estimate (log intensity, higher = more binding, comparable within an allelic series)"
same,binding signal,ALX3 [5],"7.61 upbm affinity estimate (log intensity, higher = more binding, comparable within an allelic series)"
CCAGAGGC,binding signal,SHOX [1],"7.17 upbm affinity estimate (log intensity, higher = more binding, comparable within an allelic series)"
same,binding signal,SHOX [2],"7.18 upbm affinity estimate (log intensity, higher = more binding, comparable within an allelic series)"
CGGGGCCA,binding signal,SHOX [1],"6.97 upbm affinity estimate (log intensity, higher = more binding, comparable within an allelic series)"
same,binding signal,SHOX [2],"7.1 upbm affinity estimate (log intensity, higher = more binding, comparable within an allelic series)"
AGTTTATG,binding signal,SHOX [1],"8.25 upbm affinity estimate (log intensity, higher = more binding, comparable within an allelic series)"
same,binding signal,HOXD13 [4],"10.7 upbm affinity estimate (log intensity, higher = more binding, comparable within an allelic series)"
same,binding signal,HOXD13 [9],"11.9 upbm affinity estimate (log intensity, higher = more binding, comparable within an allelic series)"
same,binding signal,HOXC10,"11.1 upbm affinity estimate (log intensity, higher = more binding, comparable within an allelic series)"
same,binding signal,HOXD13 [10],"11.5 upbm affinity estimate (log intensity, higher = more binding, comparable within an allelic series)"
GGCCCAGA,binding signal,SHOX [1],"7.17 upbm affinity estimate (log intensity, higher = more binding, comparable within an allelic series)"
same,binding signal,SHOX [2],"7.12 upbm affinity estimate (log intensity, higher = more binding, comparable within an allelic series)"
CCGTGGCC,binding signal,SHOX [1],"7.18 upbm affinity estimate (log intensity, higher = more binding, comparable within an allelic series)"
same,binding signal,SHOX [2],"7.22 upbm affinity estimate (log intensity, higher = more binding, comparable within an allelic series)"
CCGCGGCC,binding signal,SHOX [1],"7.18 upbm affinity estimate (log intensity, higher = more binding, comparable within an allelic series)"
same,binding signal,SHOX [2],"7.17 upbm affinity estimate (log intensity, higher = more binding, comparable within an allelic series)"
CAATCTTC,binding signal,SHOX [1],"7.99 upbm affinity estimate (log intensity, higher = more binding, comparable within an allelic series)"
same,binding signal,SHOX [2],"7.51 upbm affinity estimate (log intensity, higher = more binding, comparable within an allelic series)"
GGCCAGAC,binding signal,SHOX [1],"7.3 upbm affinity estimate (log intensity, higher = more binding, comparable within an allelic series)"
same,binding signal,SHOX [2],"7.26 upbm affinity estimate (log intensity, higher = more binding, comparable within an allelic series)"
CTGAGGCA,binding signal,SHOX [1],"7.29 upbm affinity estimate (log intensity, higher = more binding, comparable within an allelic series)"
same,binding signal,SHOX [2],"7.31 upbm affinity estimate (log intensity, higher = more binding, comparable within an allelic series)"
GCGTTAAA,binding signal,SHOX [1],"8.14 upbm affinity estimate (log intensity, higher = more binding, comparable within an allelic series)"
same,binding signal,SHOX [2],"7.56 upbm affinity estimate (log intensity, higher = more binding, comparable within an allelic series)"
